Source: PubChem
Only some compounds are listed: those with a hit (about 18% of all), similar ones and a draw of the others.
TDP1 cell CPT = DT40-hTDP1 cell growth loss with CPT; Potency, µM (top dose mostly 46.2 µM), inactives show at the highest dose activity change, negative = growth inhibition, hits mostly inhibitors; chicken DT40 Tdp1-/-;hTDP1 cells + 20 nM CPT, ATP luminescence, 48 h; actives 12% (n = 420,000); also: potency is read from the fitted curve at half-maximal effect; nearly all actives have a fitted effect of over 55% in size
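Cell growth measured by CellTiter-Glo luminescence after a minimum 48 h, 37 C compound exposure with 20 nM CPT in Tdp1-knockout DT40 cells stably expressing hTDP1, seeded 400/well; qHTS titration format.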
IL-1B inflam inh = inflammasome signaling inhibition, IL-1 beta readout; THP-1 LPS/ATP IL-1B secretion, AlphaLISA, 16 h; active compounds read low; activity change, % at 57.5 µM; actives 4.7% (n = 360,000); in the data active = activity change below about -50%; inconclusive = mostly about -30% to -49%
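Secreted IL-1B measured by AlphaLISA bead assay after 16 h compound exposure of THP-1 cells; compounds (final up to 57.5 uM) added 1 h before LPS (250 ng/mL) and ATP (1.25 mM) stimulation; lower signal means less secretion.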
TDP1 block = blocks human tyrosyl-DNA phosphodiesterase 1; Q9NUW8; recombinant TDP1, AlphaScreen DNA substrate cleavage; Potency, µM (titrated, usually from 130 µM), for the others: at the highest dose activity change, negative = inhibition, usual class: inhibitors; actives 0.28% (n = 350,000); also: potency is read from the fitted curve at half-maximal effect; nearly all actives have a fitted effect of over 40% in size
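Signal: AlphaScreen proximity between streptavidin donor and anti-FITC acceptor beads on intact substrate. Reaction: Tdp1 1 nM, substrate 15 nM final, 5 min RT after 15 min compound preincubation.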
Six1-Eya2 inh = inhibitors of human Six1/Eya2 interaction; activity change, % (no concentration beside the values); actives 0.56% (n = 360,000); AlphaScreen GST-Six1/His-Eya2 binding, biochemical; active compounds read low; Q15475+O00167; in the data active = activity change below about -65%; inconclusive = mostly about -30% to -63%
Target sequence (O00167 whole entry, looked up): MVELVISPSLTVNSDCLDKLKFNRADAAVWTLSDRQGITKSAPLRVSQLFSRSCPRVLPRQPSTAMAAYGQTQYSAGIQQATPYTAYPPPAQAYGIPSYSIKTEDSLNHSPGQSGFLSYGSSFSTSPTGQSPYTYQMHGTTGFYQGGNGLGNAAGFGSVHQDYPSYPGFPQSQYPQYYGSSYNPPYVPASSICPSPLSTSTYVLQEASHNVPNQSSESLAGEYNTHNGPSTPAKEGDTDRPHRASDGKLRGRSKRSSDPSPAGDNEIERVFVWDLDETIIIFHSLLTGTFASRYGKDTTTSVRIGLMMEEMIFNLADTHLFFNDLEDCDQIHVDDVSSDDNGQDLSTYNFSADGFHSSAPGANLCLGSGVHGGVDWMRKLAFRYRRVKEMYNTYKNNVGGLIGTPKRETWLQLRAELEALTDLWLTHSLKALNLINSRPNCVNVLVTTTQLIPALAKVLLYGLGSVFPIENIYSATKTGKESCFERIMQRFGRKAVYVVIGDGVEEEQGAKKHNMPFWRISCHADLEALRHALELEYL
Target sequence (Q15475 whole entry, looked up): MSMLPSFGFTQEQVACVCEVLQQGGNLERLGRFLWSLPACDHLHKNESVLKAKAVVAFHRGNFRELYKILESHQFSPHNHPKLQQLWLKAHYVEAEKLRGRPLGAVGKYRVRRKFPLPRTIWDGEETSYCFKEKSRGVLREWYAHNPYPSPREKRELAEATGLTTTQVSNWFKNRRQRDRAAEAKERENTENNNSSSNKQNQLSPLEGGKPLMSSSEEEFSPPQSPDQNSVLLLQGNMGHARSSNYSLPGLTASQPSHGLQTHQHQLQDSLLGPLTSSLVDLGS
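AlphaScreen luminescence read after one hour at 37 °C in darkness. Pin-transferred compounds met GST-Six1 and His-Eya2 protein (5X stock 250 nM/500 nM) plus glutathione donor and Ni-chelate acceptor beads (5X, 50 ug/mL).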
TDP1 cell noCPT = qHTS for Inhibitors of human tyrosyl-DNA phosphodiesterase 1 (TDP1): qHTS in cells in absence of CPT; AID 686978, 2013; DT40 Tdp1-/- hTDP1 cells, no CPT, ATP luminescence, 48 h; actives 15% (n = 420,000); Potency, µM (titrated, usually from 46.2 µM), inactives show at the top dose activity change, negative = growth inhibition, most hits filed as inhibitors; also: potency is read from the fitted curve at half-maximal effect; nearly all actives have a fitted effect of over 55% in size
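A cellular qHTS used chicken DT40 cells lacking endogenous Tdp1 but carrying stably transfected human TDP1. Compounds were applied without camptothecin, and cell growth kinetics were judged by ATP-dependent luminescence after ≥48 hr.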
CtBP-E1A blk = CtBP/E1A binding inhibition | AlphaScreen GST-E1A/His-CtBP binding, 1536-well; active compounds read low | activity change, % (no concentration beside the values) | actives 0.49% (n = 340,000); in the data active = activity change below about -65%; inconclusive = mostly about -30% to -63%
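Homogeneous bead-based format: GST-tagged E1A captured on glutathione donor beads, His-tagged CtBP on nickel acceptor beads; compounds precede bead addition by 2 h at 37 °C.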
Numbers without * were called inactive; [ ] = remark or other dose. Unless noted, calls follow the shape of the dose curve; as a rule, active = well fitted curve in the direction sought with a large enough effect; inconclusive = small, poorly fitted or top-dose-only effect, or another doubt; inactive = no such curve, though single readings can be large; an effect the other way counts as inactive or inconclusive. % is scaled to controls: 0 for no effect and ±100 for the full control effect.

How did COc1ccc(NC(=O)Nc2ccc3c(c2)C(=O)N([C@H](C)CO)C[C@H](C)[C@H](CN(C)Cc2ccc(C(=O)O)cc2)OCCCC[C@@H](C)O3)cc1 do in these assays?
TDP1 cell CPT: 0.7%; IL-1B inflam inh: 12.1; Six1-Eya2 inh: -2.7; TDP1 cell noCPT: -33.1%; CtBP-E1A blk: 5.1

Results for O=C(CN(Cc1ccccc1)S(=O)(=O)c1ccccc1)N/N=C/c1ccc([N+](=O)[O-])cc1 ?
TDP1 cell CPT: -5.9%; IL-1B inflam inh: inconclusive; TDP1 block: -2.7%; Six1-Eya2 inh: inconclusive; TDP1 cell noCPT: -26.5%; CtBP-E1A blk: inconclusive

Results for COc1ccc(-c2nc3cnc(OC)nc3n(CCC#N)c2=O)cc1 ?
TDP1 cell CPT: -8.1%; TDP1 cell noCPT: -3.4%

How did Cc1cc(C)c2c(SC(C)C)nc(N)nc2n1 do in these assays?
TDP1 cell CPT: inconclusive; IL-1B inflam inh: 0.0; Six1-Eya2 inh: -2.7; TDP1 cell noCPT: 18.4µM*

Results for CN(C)CCN(C(=O)C1CCCCC1)c1nc2cc3c(cc2s1)OCCO3 ?
TDP1 cell CPT: -15.1%; IL-1B inflam inh: inconclusive; Six1-Eya2 inh: -26.6; TDP1 cell noCPT: 9.2µM*; CtBP-E1A blk: 0.2

What do the screens show for `O=C(c1cc(C2CC2)nn1-c1ccccc1)N1CCN(S(=O)(=O)c2ccc(F)cc2)CC1`?
TDP1 cell CPT: -20.2%; IL-1B inflam inh: 4.1; Six1-Eya2 inh: -3.8; TDP1 cell noCPT: inconclusive; CtBP-E1A blk: 5.1

How did Cc1ccc(NC(=O)Nc2c(C)n(C)n(-c3ccccc3)c2=O)cc1 do in these assays?
TDP1 cell CPT: -14.4%; IL-1B inflam inh: 9.3; Six1-Eya2 inh: 6.7; TDP1 cell noCPT: 19.5%; CtBP-E1A blk: 6.3

How did O=C(OCCOc1ccc(Cl)cc1)c1cc(S(=O)(=O)N2CCCCC2)ccc1N1CCOCC1 do in these assays?
TDP1 cell CPT: 13µM*; IL-1B inflam inh: 12.1; Six1-Eya2 inh: -5.8; TDP1 cell noCPT: inconclusive

What do the screens show for `Cc1ccc(CN2CCSc3ccc(C(=O)Nc4ccc(Cl)cc4)cc32)cc1`?
TDP1 cell CPT: 23.1µM*; TDP1 block: -6.4%; TDP1 cell noCPT: inconclusive

What do the screens show for `COc1ccccc1C(=O)NC(=S)/C=C1/N(C)c2ccccc2C1(C)C`?
TDP1 cell CPT: inconclusive; IL-1B inflam inh: inconclusive; TDP1 block: 3.4%; Six1-Eya2 inh: -72.9*; TDP1 cell noCPT: inconclusive; CtBP-E1A blk: -73.7*

What do the screens show for `CC1CCN(C(=O)CSc2nnc3ccc(-c4cccnc4)nn23)CC1`?
TDP1 cell CPT: 0.9%; IL-1B inflam inh: -57.1*; Six1-Eya2 inh: 0.7; TDP1 cell noCPT: -24.5%; CtBP-E1A blk: -9.3

Results for COc1ccc(C(=O)N2CCN(CCNC(=O)C(=O)Nc3ccc(Br)cc3)CC2)cc1 ?
TDP1 cell CPT: inconclusive; IL-1B inflam inh: -7.5; TDP1 block: 3.2%[56.1 µM]; Six1-Eya2 inh: 3.0; TDP1 cell noCPT: inconclusive; CtBP-E1A blk: -0.4

Results for Cc1cccc(CS(=O)(=O)Cc2ccc(C(=O)NCc3cccnc3)o2)c1 ?
TDP1 cell CPT: -12.5%; IL-1B inflam inh: 10.2; TDP1 block: 5.2%; Six1-Eya2 inh: -0.9; TDP1 cell noCPT: -12.5%; CtBP-E1A blk: 2.3

Results for CC1CC(C)CN(C(=O)COC(=O)C2CCN(S(=O)(=O)c3ccc4c(c3)OCCO4)CC2)C1 (stereo not drawn) ?
TDP1 cell CPT: -3.4%; IL-1B inflam inh: 10.1; TDP1 block: -0.4%[0.505 µM]; Six1-Eya2 inh: -1.8; TDP1 cell noCPT: -3.1%; CtBP-E1A blk: -0.7

What do the screens show for `CCOCCCNC(=O)/C(C#N)=C/c1cc(Br)c(O)c(Br)c1`?
TDP1 cell CPT: 4.11µM*; IL-1B inflam inh: inconclusive; Six1-Eya2 inh: -3.8; TDP1 cell noCPT: 1.64µM*; CtBP-E1A blk: 17.1

Results for COc1ccccc1N1CCN(S(=O)(=O)c2ccc3c(c2)CC(C)N3C(C)=O)CC1 (stereo not drawn) ?
TDP1 cell CPT: inconclusive; IL-1B inflam inh: -1.5; TDP1 block: 5.9%; Six1-Eya2 inh: -3.0; TDP1 cell noCPT: inconclusive

How did O=C(O)c1ccc(CNc2ccccc2C(=O)O)cc1 do in these assays?
TDP1 cell CPT: -2.3%; IL-1B inflam inh: -3.5; TDP1 block: -7.2%; Six1-Eya2 inh: -9.3; TDP1 cell noCPT: -2.0%; CtBP-E1A blk: -0.6

What do the screens show for `O=C(O)CNC(=S)N(Cc1ccco1)Cc1ccccc1Cl`?
TDP1 cell CPT: -16.6%; IL-1B inflam inh: 15.8; TDP1 block: -4.2%; Six1-Eya2 inh: 6.1; TDP1 cell noCPT: -5.0%; CtBP-E1A blk: 0.8

What do the screens show for `Cc1c(NC(=O)Nc2ccc([N+](=O)[O-])cc2)c(=O)n(-c2ccccc2)n1C`?
TDP1 cell CPT: inconclusive; IL-1B inflam inh: 30.2; Six1-Eya2 inh: 5.0; TDP1 cell noCPT: 20.6µM*; CtBP-E1A blk: 8.0

How did COc1ccc(NC(=O)C(c2ccccc2F)n2c(=O)c(-c3cc4ccccc4[nH]3)nc3ccccc32)cc1 (stereo not drawn) do in these assays?
TDP1 cell CPT: 16.4µM*; IL-1B inflam inh: -9.6; Six1-Eya2 inh: 39.7; TDP1 cell noCPT: 13µM*; CtBP-E1A blk: 14.9

Results for Cn1c(CNC(=O)c2ccccc2F)cc2ccccc21 ?
TDP1 cell CPT: -14.5%; IL-1B inflam inh: -1.8; TDP1 block: 3.9%; Six1-Eya2 inh: 3.6; TDP1 cell noCPT: -14.9%

How did Cc1cc(Br)cn2c(Cc3ccccc3)c(-c3cccc(Cl)c3)nc12 do in these assays?
TDP1 cell CPT: 13µM*; IL-1B inflam inh: 37.0; Six1-Eya2 inh: 14.1; TDP1 cell noCPT: 23.1µM*; CtBP-E1A blk: -23.1

Results for CCn1c(=O)c(C(=O)Nc2ccccc2)c(O)c2ccccc21 ?
TDP1 cell CPT: inconclusive; IL-1B inflam inh: 15.8; Six1-Eya2 inh: 17.1; TDP1 cell noCPT: inconclusive; CtBP-E1A blk: -9.5

How did CCOC(=O)N1CCN(C(=O)c2ccc3c(c2)N(CC)CCS3)CC1 do in these assays?
TDP1 cell CPT: inconclusive; IL-1B inflam inh: -6.2; TDP1 block: 3.9%; Six1-Eya2 inh: -11.9; TDP1 cell noCPT: inconclusive; CtBP-E1A blk: -0.5

What do the screens show for `CCOC(=O)c1c(NC(=O)c2ccc(S(=O)(=O)N(CC(C)C)CC(C)C)cc2)sc2c1CCN(CC)C2`?
TDP1 cell CPT: 8.2µM*; TDP1 block: 2.6%; TDP1 cell noCPT: 16.4µM*

How did O=C(NC1CCCC1)C(c1ccncc1)N(Cc1ccco1)C(=O)c1ccc(-c2ccccc2)[nH]1 (stereo not drawn) do in these assays?
TDP1 cell CPT: 23.1µM*; IL-1B inflam inh: -104.9*; TDP1 block: 2.6%; Six1-Eya2 inh: -18.9; TDP1 cell noCPT: 16.4µM*; CtBP-E1A blk: -2.6

What do the screens show for `COc1ccc(-c2c3c(=O)n(C)c(=O)n(C)c3cn2-c2ccccc2)cc1`?
TDP1 cell CPT: 25.9µM*; IL-1B inflam inh: 13.6; TDP1 block: 6.9%; Six1-Eya2 inh: -15.2; TDP1 cell noCPT: 13µM*; CtBP-E1A blk: -2.8
